Assay outcomes from PubChem BioAssay.
An excerpt weighted towards active compounds, which were near 15% of everything screened.
DT40 TDP1 CPT: DT40-hTDP1 cell growth loss with CPT. chicken DT40 Tdp1-/-;hTDP1 cells + 20 nM CPT, ATP luminescence, 48 h. Potency, µM (top dose mostly 46.2 µM), for the others: at the highest dose activity change, negative = growth inhibition, most hits filed as inhibitors. 12% of 420,000 active. AID 686979; further: nearly all actives have a fitted effect of over 55% in size
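Chicken DT40 Tdp1-/- cells complemented with human TDP1, 400 cells/well, exposed to compounds plus 20 nM camptothecin for at least 48 h at 37 C; viability read as ATP content by CellTiter-Glo luminescence.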
ELG1 DNA repair: inhibitors of ELG1-dependent DNA repair in HEK293T cells. HEK293T ELG1-luciferase reporter, luminescence, 16 h; DNA damage induced by 5-fluorouridine. 2.3% of 330,000 active. AID 504467. Potency, µM (titrated, usually from 46.1 µM), without a hit: at the top dose activity change, negative = inhibition, most hits filed as inhibitors; further: nearly all actives have a fitted effect of over 55% in size
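Quantitative HTS, concentration-response format. 2,000 cells/well co-treated with 5-fluorouridine and compound, 16 hr in 5% CO2 at 37 °C; ONE-Glo luminescence read after 30 min.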
RORgamma inh: inhibitors of mouse ROR gamma transcriptional activity. Potency, µM (series often up to 53.6 µM), without a hit: top-dose activity change, negative = inhibition, actives largely listed as inhibitors. Drosophila S2 Gal4-RORgamma UAS-luciferase reporter, 20 h. P51450. 5.4% of 310,000 active; further: nearly all actives have a fitted effect of over 60% in size
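In this cell-based reporter format, copper sulfate (700 uM final) drives Gal4–ROR gamma fusion expression from a metallothionein promoter in Drosophila Schneider cells; compounds preincubated 1 hr, reporter read after 20 hr at ambient temperature.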
ALOX12 inh: inhibitors of human 12S-lipoxygenase ALOX12; P18054; purified 12hLO, xylenol orange hydroperoxide absorbance; Potency, µM (doses to about 108 µM), for the others: at the top dose activity change, negative = inhibition, hits mostly inhibitors; 1.1% of 580,000 active
Target sequence (P18054 whole entry, looked up): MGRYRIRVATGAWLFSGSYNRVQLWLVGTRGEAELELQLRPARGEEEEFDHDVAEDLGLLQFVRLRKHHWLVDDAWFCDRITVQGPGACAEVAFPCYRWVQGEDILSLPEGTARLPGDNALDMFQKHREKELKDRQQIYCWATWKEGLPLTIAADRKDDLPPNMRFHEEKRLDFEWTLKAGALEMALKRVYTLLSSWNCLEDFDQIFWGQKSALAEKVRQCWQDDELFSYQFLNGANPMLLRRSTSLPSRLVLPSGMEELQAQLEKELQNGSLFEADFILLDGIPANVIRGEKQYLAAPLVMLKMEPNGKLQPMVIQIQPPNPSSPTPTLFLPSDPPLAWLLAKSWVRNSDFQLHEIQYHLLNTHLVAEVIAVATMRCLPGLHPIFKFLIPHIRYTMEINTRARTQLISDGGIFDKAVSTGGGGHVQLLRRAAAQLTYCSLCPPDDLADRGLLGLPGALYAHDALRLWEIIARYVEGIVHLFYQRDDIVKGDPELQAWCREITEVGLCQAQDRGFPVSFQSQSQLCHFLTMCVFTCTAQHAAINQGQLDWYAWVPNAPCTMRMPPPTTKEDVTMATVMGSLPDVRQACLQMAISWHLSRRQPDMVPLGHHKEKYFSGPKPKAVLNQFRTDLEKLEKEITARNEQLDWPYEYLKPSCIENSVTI
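Purified human 12hLO at 150 nM in 25 mM Hepes, 0.01% Triton X-100, pH 7.0, preincubated 15 min at room temperature with compound. Reaction started with 40 uM arachidonic acid, 30 min at room temperature. Hydroperoxide measured by Fe-xylenol orange, 573/405 nm absorbance ratio.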
Gal4-VP16 FLuc: Gal4-VP16 reporter inhibition counter-screen; Drosophila S2 Gal4-VP16 UAS-luciferase, luminescence, 20 h; Potency, µM (highest dose often 53.6 µM), without a hit: at the highest dose activity, negative = inhibition, usual class: inhibitors; 3.5% of 310,000 active; AID 2546;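 further: Gal4-VP16 expression switched on by copper sulfate through the metallothionein promoter; nearly all actives have a fitted effect of over 50% in size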
TDP1 cell noCPT: qHTS for Inhibitors of human tyrosyl-DNA phosphodiesterase 1 (TDP1): qHTS in cells in absence of CPT; 15% of 420,000 active; Potency, µM (doses to about 46.2 µM), for the others: top-dose activity change, negative = growth inhibition, usual class: inhibitors; DT40 Tdp1-/- hTDP1 cells, no CPT, ATP luminescence, 48 h; further: nearly all actives have a fitted effect of over 55% in size
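Growth kinetics read by CellTiter-Glo luminescence after ≥48 hr at 37 °C. Cells: DT40 Tdp1-/- stably carrying human TDP1, 400 per well, compound exposure in the absence of CPT (DMSO vehicle).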
The depositor's hits bear a star; ! = a repeat was not active; [ ] = dose if it differs, or a comment. The call rests on the fitted dose curve; in most records, active means well fitted curve in the direction sought with a large enough effect; inconclusive means small, poorly fitted or top-dose-only effect, or another doubt; inactive means no such curve, though single readings can be large; an effect the other way counts as inactive or inconclusive. On the % scale 0 is the no-effect control and ±100 the full control effect; potency means the concentration at half of the fitted maximal effect.

How did Cc1ccc(S(=O)(=O)N(C)c2ccc(C(=O)Nc3ccc(C)cn3)cc2)cc1 do in these assays?
DT40 TDP1 CPT: inconclusive; ELG1 DNA repair: inconclusive; ALOX12 inh: -6.7%; TDP1 cell noCPT: inconclusive

How did COc1cc2nc(N3CCN(C)CC3)nc(NC3CCN(C)CC3)c2cc1OC do in these assays?
DT40 TDP1 CPT: 8.91µM*; TDP1 cell noCPT: 11.2µM*

What do the screens show for `CCOc1ccc2nc(N3CCC(C(=O)N4CCN(C(=O)c5ccco5)CC4)CC3)sc2c1`?
DT40 TDP1 CPT: inconclusive; ELG1 DNA repair: inconclusive; RORgamma inh: inconclusive; Gal4-VP16 FLuc: 5.7%; TDP1 cell noCPT: 23.1µM*

How did C#CCN1C(=O)S/C(=C/c2cn(C(C)C)c3ccccc23)C1=O do in these assays?
ALOX12 inh: 8.1%

Results for CCOC(=O)c1sc2nc(CC(=O)OC)nc(NCc3ccco3)c2c1C ?
DT40 TDP1 CPT: inconclusive; ELG1 DNA repair: inconclusive; RORgamma inh: -14.0%; ALOX12 inh: 170.5%; Gal4-VP16 FLuc: 7.1%; TDP1 cell noCPT: inconclusive

Results for O=[N+]([O-])c1ccc(N/N=C/c2cccc(O)c2)cc1 ?
DT40 TDP1 CPT: inconclusive; ELG1 DNA repair: inconclusive; RORgamma inh: 10.5%; ALOX12 inh: inconclusive; Gal4-VP16 FLuc: 3.3%; TDP1 cell noCPT: 20.6µM*

How did OC(CN1CCNCC1)Cn1c2ccc(Br)cc2c2cc(Br)ccc21 (configuration not stated) do in these assays?
RORgamma inh: inconclusive; ALOX12 inh: 28.2µM*; Gal4-VP16 FLuc: inconclusive

What do the screens show for `CN(Cc1ccccc1)C(=S)NC(=O)c1cccs1`?
DT40 TDP1 CPT: inconclusive; ELG1 DNA repair: -8.2%; RORgamma inh: 0.316µM*; ALOX12 inh: inactive; Gal4-VP16 FLuc: 0.251µM*; TDP1 cell noCPT: inconclusive

How did CC(=O)Nc1cccc(C(C)NC(=O)C=C2CCCC2)c1 (configuration not stated) do in these assays?
ALOX12 inh: 25.3%

Results for O=c1c2cc(Br)ccc2[nH]c(=S)n1Cc1ccccc1 ?
DT40 TDP1 CPT: inconclusive; ELG1 DNA repair: inconclusive; RORgamma inh: 2.51µM*; ALOX12 inh: -18.8%; Gal4-VP16 FLuc: 3.55µM*; TDP1 cell noCPT: inconclusive

What do the screens show for `Cc1ccc2c(c1)Oc1ccc(S(=O)(=O)N(C)Cc3ccccc3)cc1C(=O)N2`?
ALOX12 inh: -8.5%

How did CCOc1ccc2[nH]c(=O)c(C(c3nnnn3Cc3ccco3)N3CCN(C)CC3)cc2c1 (configuration not stated) do in these assays?
DT40 TDP1 CPT: 0.9%; ELG1 DNA repair: inconclusive; RORgamma inh: 3.55µM*; ALOX12 inh: -8.6%; Gal4-VP16 FLuc: 3.55µM*; TDP1 cell noCPT: -18.4%

What do the screens show for `C=C1NN(CC2CC2)C(=O)N1c1ccc(OCc2ccccc2)cc1`?
DT40 TDP1 CPT: inconclusive; TDP1 cell noCPT: 12.6µM*

Results for COc1ccc(/C=N/NC(=O)c2ccco2)cc1Cn1nc(C)cc1C ?
DT40 TDP1 CPT: -2.3%; ELG1 DNA repair: 21.4%; RORgamma inh: -41.9%; ALOX12 inh: -15.1%; Gal4-VP16 FLuc: -1.0%; TDP1 cell noCPT: -21.1%

What do the screens show for `CCOC(=O)c1ccc2c(c1)nc(SC/C(O)=C(\C#N)c1nc3ccccc3[nH]1)n2CC`?
DT40 TDP1 CPT: inconclusive; ELG1 DNA repair: inconclusive; RORgamma inh: 5.01µM*; ALOX12 inh: -14.0%; Gal4-VP16 FLuc: -2.0%; TDP1 cell noCPT: inconclusive

What do the screens show for `COC(=O)C(C)Sc1ncnc2c1nnn2-c1ccc(F)cc1` (configuration not stated)?
DT40 TDP1 CPT: -58.8%; ELG1 DNA repair: inconclusive; RORgamma inh: inconclusive; ALOX12 inh: 0.0%; Gal4-VP16 FLuc: -2.0%; TDP1 cell noCPT: inconclusive

How did COc1ccc(C(=O)c2sc3nc(-c4ccccc4)ccc3c2N)cc1 do in these assays?
DT40 TDP1 CPT: -53.7%; ELG1 DNA repair: 3.4%; RORgamma inh: inconclusive; Gal4-VP16 FLuc: -18.0%; TDP1 cell noCPT: -52.6%

Results for Cc1ccc(C(=O)Nc2ccc(Cl)cn2)cc1 ?
DT40 TDP1 CPT: 7.31µM*; ELG1 DNA repair: inconclusive; RORgamma inh: -22.0%; ALOX12 inh: 0.6%; Gal4-VP16 FLuc: inconclusive; TDP1 cell noCPT: 8.2µM*

How did COc1ccccc1-n1nnc(C(=O)OCc2cc(C)ccc2C)c1C do in these assays?
ALOX12 inh: 5.2%

What do the screens show for `CCN(CC(=O)N1c2ccccc2OCC1c1ccccc1)Cc1nc2cc(Cl)ccc2c(=O)[nH]1` (configuration not stated)?
ALOX12 inh: 3.0%

Results for Cc1cc(N2CCN(C)CC2)nc2ccc(NC(=O)c3ccccc3F)cc12 ?
DT40 TDP1 CPT: 18.4µM*!; ELG1 DNA repair: inconclusive; RORgamma inh: 11.9%; ALOX12 inh: -1.7%; Gal4-VP16 FLuc: 15.6%; TDP1 cell noCPT: inconclusive

What do the screens show for `CC1SCC(NC(=O)c2cccc(Cl)c2)CS1` (configuration not stated)?
DT40 TDP1 CPT: 14.6µM*; ELG1 DNA repair: -5.5%; RORgamma inh: inconclusive; ALOX12 inh: 0.0%; Gal4-VP16 FLuc: -4.0%; TDP1 cell noCPT: 11.6µM*

What do the screens show for `COc1cc(N/N=C(\C)c2ccc(O)c(C)c2)nc(-c2ccccc2)n1`?
DT40 TDP1 CPT: inconclusive; ELG1 DNA repair: -17.0%; RORgamma inh: 24.3%; ALOX12 inh: -3.2%; Gal4-VP16 FLuc: -26.9%; TDP1 cell noCPT: inconclusive

How did CSc1ccc(-c2sc(Nc3ccccc3)n[n+]2-c2ccc(F)cc2)cc1 do in these assays?
DT40 TDP1 CPT: 11.6µM*; ELG1 DNA repair: -7.6%; RORgamma inh: inconclusive; Gal4-VP16 FLuc: -7.4%; TDP1 cell noCPT: 23.1µM*

How did COc1nc2c(cc1CNC(=O)C(C)(C)OC)C(=O)N(CCc1ccccn1)C2 do in these assays?
ALOX12 inh: 37.6%

What do the screens show for `CCC(C)Cc1nccc(C2(c3ccccc3Cl)CCNCC2)n1` (configuration not stated)?
ALOX12 inh: -9.6%

Results for COc1ccc2[nH]c(C(=O)NCC(=O)N3CCCCCNC(=O)CC3c3ccccc3)cc2c1 (configuration not stated) ?
ALOX12 inh: 7.6%

What do the screens show for `Cc1c(C(=O)Nc2ccc(-n3c(C)nc4ccccc4c3=O)cc2)cccc1[N+](=O)[O-]`?
DT40 TDP1 CPT: 13µM*; ALOX12 inh: -11.1%; TDP1 cell noCPT: 7.31µM*
